Experimental data taken from PubChem BioAssay (NCATS).
Where “and” joins values, the source holds several entries; their conditions need not be identical. Equal values may be shown once. Results filed as inconclusive are left out. Calls of active or inactive are those of the source. Unless noted, calls come from the whole dose curve; as a rule, active = well fitted curve in the direction sought with a large enough effect; inconclusive = small, poorly fitted or top-dose-only effect, or another doubt; inactive = no such curve, though single readings can be large; an effect the other way counts as inactive or inconclusive.

Legend:
[1] = AP1 Signaling Pathway (AID 357; active = well fitted curve in either direction with a large enough effect, not every such curve was filed as active;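 note: ME-180 reporter cells stimulated with EGF at its EC50 level; % is set by controls: 0 for no effect and ±100 for the full control effect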); conditions: ME-180 AP-1-bla reporter, EGF-induced, beta-lactamase ratio, 5 h
Method in brief: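 In this screen, ME-180 cells in Opti-MEM with 0.5% dialyzed FBS received EC50 EGF and compound titrations for 5 h. AP-1 reporter beta-lactamase was detected via CCF4 ratio, giving AC50 for positive and negative modulators.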

[2] = Stat Signaling Pathway (AID 446; active = well fitted curve in either direction with a large enough effect, not every such curve was filed as active;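 note: ME-180 cervical cancer cells given 40 pM IL-6 alongside compound; SIE-controlled beta-lactamase reporter measured as 460/530 nm FRET emission ratio; % is set by controls: 0 for no effect and ±100 for the full control effect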); conditions: ME-180 (cervical carcinoma) SIE beta-lactamase reporter, IL-6 stimulated, 5 h
Method in brief: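 FRET read-out (405 nm excitation, 460/530 nm emission) of a beta-lactamase reporter under a STAT-inducible element in ME-180 cervical carcinoma cells. Cells with compound receive 40 pM IL-6 for 5 h. Values are normalised to AC90 stimulation and AC90 JAK-inhibitor controls.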

[3] = biological target: Mitogen-activated protein kinase 10 (Mus musculus) (UniProt Q61831); experiment: JNK3 AlphaScreen Assay (AID 530; active = well fitted curve in either direction with a large enough effect, not every such curve was filed as active;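 note: kinase came from lysate of stimulated human HepG2 cells; signal reports phosphorylation of biotinylated GST-cJun 1-79 at Ser73 with 10 µM ATP; % is set by controls: 0 for no effect and ±100 for the full control effect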)
Method in brief: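 Kinase buffer: 20 mM Tris-HCl pH 7.6, 10 mM MgCl2, 1 mM DTT, 0.1 mM Na3VO4, 0.01% Tween-20; ATP 10 uM. Substrate biotin-GST-cJun(1-79), enzyme from activated HepG2 lysates. Detection by Ser73 phospho-antibody AlphaScreen.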

[4] = biological target: 3',5'-cyclic-AMP phosphodiesterase 4B (Homo sapiens) (UniProt Q07343); experiment: qHTS Assay for Inhibitors of PDE-IV (AID 607; active = well fitted activation curve with a large enough effect in the main read-out, with a control signal flat, not every such curve was filed as active; note: % of control where 0% means no effect)
Method in brief: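 Cell-based read-out of cAMP via a modified cyclic nucleotide-gated channel and membrane potential dye (535/590 nm) in HEK293 cells expressing PDE4 endogenously. Compounds tested up to 22.9 uM final; 100 uM RO 20-1724 reference.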

[5] = biological target: Guanine nucleotide-binding protein G(i) subunit alpha-1 (Homo sapiens) (UniProt P63096); experiment: qHTS Assay for Inhibitors of RGS12 GoLoco Motif Activity (Green Fluorophore) (AID 879);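 note: 0% = labeled peptide with Gαi1 and full inhibition = labeled peptide alone without protein; negative values mean loss of peptide binding seen as reduced polarization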
Method in brief: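 A drop in FITC polarization marked displacement of the FITC-tagged RGS12 GoLoco peptide (10 nM) from Gαi1 (50 nM). Compounds were incubated 10 min at room temperature in Tris pH 7.5 buffer containing 150 mM NaCl, 0.1 mM GDP and 0.05% NP40; unlabeled peptide titration served as control.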

[6] = biological target: Muscarinic acetylcholine receptor M1 (Rattus norvegicus) (UniProt P08482); experiment: qHTS Assay for Antagonists of Acetylcholine Muscarinic M1 Receptor: Measurement of IP-One Response (AID 944); note: nearly all actives have a fitted effect of over 75% in size
Method in brief: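 Read-out: HTRF competition between d2-IP1 and Eu-cryptate anti-IP1 antibody, emission 620 and 665 nm. Stimulus was carbachol, EC80 (200 nM), for 30 min in M1-CHO cells (rat receptor), after 10 min compound pre-treatment.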

[7] = biological target: Pyruvate kinase (Leishmania mexicana) (UniProt Q27686); experiment: qHTS Validation Assay for Inhibitors of Leishmania Mexicana Pyruvate Kinase (AID 945);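 note: 0% = DMSO only neutral control wells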
Method in brief: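 Purified LmPYK (E451W mutant, 0.2 nM) was incubated 1 h at room temperature with 0.5 mM PEP and 0.1 mM ADP in 50 mM imidazole pH 7.2, 50 mM KCl, 7 mM MgCl2; ATP formed was read by PKLight luminescence, normalized to DMSO wells.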

[8] = biological target: Pyruvate kinase PKM (Homo sapiens) (UniProt P14618); experiment: qHTS Assay for Activators of Human Muscle Pyruvate Kinase (AID 954; active = well fitted curve in the direction sought with a large enough effect, not every such curve was filed as active;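 note: 0% = uninhibited enzyme and -100% = no enzyme or full thiadiazolimine inhibition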)
Method in brief: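 ATP production by PKM2 detected via luciferase luminescence after 1 h room-temperature reaction (0.1 nM enzyme, PEP at Km 0.5 mM, ADP 0.1 mM, pH 7.2 imidazole buffer). Inhibition scaled to no-enzyme control; activation referenced to 0.3 nM enzyme wells.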

[9] = biological target: Alpha-galactosidase A (Homo sapiens) (UniProt P06280); experiment: Counterscreen for Glucocerebrosidase Inhibitors: qHTS Assay for Human alpha-Galactosidase at pH 4.5 (AID 992); note: 0% is about no effect
Method in brief: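 Fluorogenic 1536-well qHTS at pH 4.5 (citrate, Tween-20): 2 nM enzyme, 80 uM 4-MU-alpha-galactoside, 20 min room temperature, NaOH/glycine stop. Titration 0.7 nM to 77 uM, data normalized to no-enzyme and full-activity controls, Hill-fitted AC50.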

[10] = biological target: alpha-glucosidase (Oryza sativa, rice) (UniProt Q653V4); experiment: Counterscreen for Glucocerebrosidase Inhibitors: qHTS Assay for Rice alpha-Glucosidase at pH 5.0 (AID 997);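 note: 0% = full activity with enzyme and -100% = basal without enzyme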
Method in brief: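 Endpoint fluorogenic assay at pH 5.0: compounds (0.7 nM to 77 uM) titrated against 4 nM rice enzyme and 400 uM 4-MU-alpha-glucoside for 20 min at room temperature; NaOH/glycine stop, read ex 365/em 440 nm, Hill-fitted AC50.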

[11] = qHTS Assay for Lipid Storage Modulators (AID 1519; calls by dose curve); conditions: Drosophila S3 cells, BODIPY lipid droplet/cell ratio, laser cytometry, cells loaded with oleic acid
Method in brief: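 Cells seeded at 5,000 per well were treated with compounds over a concentration series and loaded with oleic acid (400 uM, as added). Lipid droplet fluorescence (488 nm excitation, 500-530 nm channel) was read by laser-scanning cytometry and normalized to 20 uM Triacsin C.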

[12] = biological target: DNA repair nuclease/redox regulator APEX1 (Homo sapiens) (UniProt P27695); experiment: qHTS Validation Assay for Inhibitors of the Human Apurinic/apyrimidinic Endonuclease 1 (APE1) (AID 1705;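 note: TAMRA fluorescence gain over two minutes as APE1 cuts a quenched THF abasic duplex; % is set by controls: 0 for no effect and ±100 for the full control effect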)
Method in brief: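 qHTS, 1536-well. APE1 + cpd 15 min RT → 50 nM TAMRA/BHQ-2 THF-abasic dsDNA substrate → kinetic fluorescence, 3 reads/60 s; delta(read3−read1) = reaction progress. No-enzyme buffer = negative control.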

[13] = Counterscreen for APE1 Inhibitors: Fluorescent Dye Displacement Validation Assay (AID 1707);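 note: plate controls were ThO with dsDNA and no compound for no effect and ThO without dsDNA for full effect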
Method in brief: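 Counterscreen flags promiscuous DNA binders: compounds displacing ThO from duplex DNA (abasic THF site, 50 nM) reduce 540 nm emission (480 nm excitation). ThO 250 nM final; Tris-HCl pH 7.5 with NaCl, MgCl2 and Tween-20.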

[14] = qHTS for differential inhibitors of proliferation of Plasmodium falciparum line GB4 (AID 1816); conditions: Potency: Plasmodium falciparum GB4 proliferation inhibition;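 note: potency is the fitted concentration of half-maximal effect; parasite growth measured after 72 h incubation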
[15] = qHTS for differential inhibitors of proliferation of Plasmodium falciparum line 3D7 (AID 1876); note: potency is the fitted concentration of half-maximal effect
[16] = qHTS for differential inhibitors of proliferation of Plasmodium falciparum line D10 (AID 1877);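 note: potency is the fitted concentration of half-maximal effect; parasites grown with compound for 72 h before DNA staining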
[17] = qHTS for differential inhibitors of proliferation of Plasmodium falciparum line Dd2 (AID 1882); conditions: Potency: Plasmodium falciparum Dd2 proliferation inhibition; note: potency is the fitted concentration of half-maximal effect; nearly all actives have a fitted effect of over 65% in size
Method in brief: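 RBC culture, 0.3% parasitemia / 2.5% Hct final; cpd added by pin tool in DMSO; 72 h, 37 C, 5% CO2; lysis buffer + SYBR Green I, o/n RT dark; FI 485/535; norm. to artemisinin 0.29 uM and DMSO.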

[18] = qHTS for differential inhibitors of proliferation of Plasmodium falciparum line W2 (AID 1883); conditions: Potency: Plasmodium falciparum W2 proliferation inhibition;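 note: potency is the fitted concentration of half-maximal effect; parasites grown with compound for 72 h before lysis and staining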
[19] = qHTS for differential inhibitors of proliferation of Plasmodium falciparum line HB3 (AID 1886); conditions: Potency: Plasmodium falciparum HB3 proliferation inhibition;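 note: potency is the fitted concentration of half-maximal effect; parasites grown with compound for 72 h before SYBR Green readout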
[20] = biological target: Ferritin light chain (Equus caballus) (UniProt P02791); experiment: qHTS Validation Assay for Identification of Novel General Anesthetics (AID 2323); note: % is set by controls: 0 for no effect and ±100 for the full control effect
Method in brief: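 Fluorescence at 535 nm (excitation 380 nm) reported loss of 1-AMA binding to horse-spleen apoferritin (10 uM) in PBS with 50% saturated 1-aminoanthracene, after 10 min room-temperature incubation with compound; values from Hill fits of normalized response.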

[21] = biological target: ATP-dependent DNA helicase Q1 (Homo sapiens) (UniProt P46063); experiment: qHTS Validation Assay for Inhibitors of RecQ-Like Dna Helicase 1 (RECQ1) (AID 2353);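 note: plate controls were DMSO vehicle for no effect and enzyme-free control for full effect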
Method in brief: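 RECQ1T1 50 nM; forked duplex (20 bp + 30-nt ss tails) 200 nM, ATP 2 mM final; pH 8.0, 2 mM MgCl2, 2.5 ug/ml poly(dI-dC); 15 min compound preincubation; discontinuous kinetic read over 2 h at RT.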

[22] = biological target: RecQ-like DNA helicase BLM (Homo sapiens) (UniProt P54132); experiment: qHTS Validation Assay for Inhibitors of Bloom's syndrome helicase (BLM) (AID 2364);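 note: plate controls were DMSO vehicle for no effect and enzyme-free control for full effect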
Method in brief: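 Forked 20-bp duplex substrate (200 nM, TAMRA/BHQ-2) plus 2 mM ATP added after 15 min compound preincubation with 50 nM enzyme, pH 8.0, poly(dI-dC) 2.5 ug/ml. Strand separation followed by fluorescence (525/598 nm) over 2 h, normalized to enzyme-free and DMSO controls.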

[23] = Validation screen for small molecules that induce DNA re-replication in MCF 10A normal breast cells (AID 463097); note: 0% is about no effect; nearly all actives have a fitted effect of over 60% in size
Method in brief: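 Image-based qHTS: normal breast cells are incubated with compound for 48 hr, stained with Hoechst, and scanned for total nuclear fluorescence. Compounds raising the fraction of nuclei with elevated DNA content count as re-replication inducers.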

[24] = Quantitative high throughput screen for delayed death inhibitors of the malarial parasite plastid, 96 hour incubation (AID 488745); note: potency is the fitted concentration of half-maximal effect; nearly all actives have a fitted effect of over 70% in size
Method in brief: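 Luciferase-expressing P. falciparum, infected RBCs 2% Hct/0.1% parasitemia (final); 96 h cpd exposure, 37 C, 5% CO2; RPMI 1640 + 0.5% Albumax, bicarbonate, gentamycin. Readout: luminescence loss = growth inhibition.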

[25] = Quantitative high throughput screen for delayed death inhibitors of the malarial parasite plastid, 48 hour incubation (AID 488752); note: potency is the fitted concentration of half-maximal effect; nearly all actives have a fitted effect of over 65% in size
Method in brief: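 Luciferase-expressing P. falciparum in RBCs, 2% Hct, 0.1% parasitemia final; RPMI 1640 + 0.5% Albumax; 48 h, 37 C, 5% CO2; luminescence readout, signal drop = growth inhibition.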

[26] = biological target: Thyrotropin receptor (Homo sapiens) (UniProt P16473); experiment: qHTS Assay for Antagonists of the Thyroid Stimulating Hormone Receptor (AID 488980); note: 0% is about no effect
Method in brief: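 Readout is cAMP by HTRF competition between cellular cAMP and cAMP-d2 for a cryptate-labelled antibody. Antagonism was assessed in TSHR-transfected HEK293 cells stimulated with 4 nM TSH (EC80, final) in the presence of RO 20-1724.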

[27] = biological target: Thyrotropin-releasing hormone receptor (Homo sapiens) (UniProt P34981); experiment: qHTS for Small Molecule Agonists and Allosteric Enhancers of Human TRH Receptor: Validation Screen for Agonists (AID 493127;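 active = calcium activation more than 3 SD above the typical response in the agonist read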;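 note: intracellular calcium rise by fluo-8 fluorescence before TRH EC20 addition; 0% is about no effect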); conditions: TRH receptor agonist cell assay; at 2 µM; stronger effect = higher value
Method in brief: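 Read-out: intracellular calcium release measured kinetically by FDSS (fluo-8, ex 480/em 530 nm), 1 reading/s after a 10-cycle baseline. TRHR cells, 2000/well, cultured 18 h at 33.5C, dye-loaded at room temp. Compound-evoked positive calcium signal flags agonists.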

[28] = biological target: Galactokinase (Homo sapiens) (UniProt P51570); experiment: qHTS Validation Assay for Inhibitors of Human Galactokinase (GALK) (AID 493189); note: 0% is about no effect
Method in brief: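 5 nM GALK / 100 uM galactose / 35 uM ATP, 20 mM HEPES pH8.0, 5 mM MgCl2, 60 mM NaCl, 1 mM DTT, 0.01% BSA (final). RT 1 h; Kinase-Glo Plus luminescence.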

Chain of Guanine nucleotide-binding protein G(i) subunit alpha-1 (Homo sapiens) (P63096 whole entry, looked up): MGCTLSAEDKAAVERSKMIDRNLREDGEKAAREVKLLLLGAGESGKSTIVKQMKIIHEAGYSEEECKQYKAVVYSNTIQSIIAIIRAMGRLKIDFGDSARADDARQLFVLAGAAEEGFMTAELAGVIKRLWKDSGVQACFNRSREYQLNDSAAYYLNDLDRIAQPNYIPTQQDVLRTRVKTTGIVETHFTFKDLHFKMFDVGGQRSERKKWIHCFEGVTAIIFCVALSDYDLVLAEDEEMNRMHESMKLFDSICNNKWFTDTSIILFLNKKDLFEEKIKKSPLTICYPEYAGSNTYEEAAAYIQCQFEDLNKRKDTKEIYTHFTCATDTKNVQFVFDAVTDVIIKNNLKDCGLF
Chain of 3',5'-cyclic-AMP phosphodiesterase 4B (Homo sapiens) (Q07343 whole entry, looked up): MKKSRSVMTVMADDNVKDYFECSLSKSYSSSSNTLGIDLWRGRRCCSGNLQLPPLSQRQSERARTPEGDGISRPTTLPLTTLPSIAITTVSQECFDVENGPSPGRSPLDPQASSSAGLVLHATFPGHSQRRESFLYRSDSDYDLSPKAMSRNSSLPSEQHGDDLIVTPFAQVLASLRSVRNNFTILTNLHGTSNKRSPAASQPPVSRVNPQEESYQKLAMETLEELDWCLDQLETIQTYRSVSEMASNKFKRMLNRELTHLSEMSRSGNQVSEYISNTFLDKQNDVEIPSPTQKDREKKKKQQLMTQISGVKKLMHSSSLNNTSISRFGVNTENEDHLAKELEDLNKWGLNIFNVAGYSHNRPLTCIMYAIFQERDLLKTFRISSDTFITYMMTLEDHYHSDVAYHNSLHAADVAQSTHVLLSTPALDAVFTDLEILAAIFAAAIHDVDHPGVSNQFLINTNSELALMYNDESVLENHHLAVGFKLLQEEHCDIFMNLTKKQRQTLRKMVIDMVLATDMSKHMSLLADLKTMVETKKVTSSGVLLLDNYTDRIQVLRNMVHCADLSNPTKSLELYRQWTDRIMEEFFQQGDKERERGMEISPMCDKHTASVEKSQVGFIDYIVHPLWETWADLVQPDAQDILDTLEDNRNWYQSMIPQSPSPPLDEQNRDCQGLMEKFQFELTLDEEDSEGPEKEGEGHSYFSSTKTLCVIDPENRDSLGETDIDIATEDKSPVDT
Chain of Pyruvate kinase (Leishmania mexicana) (Q27686 2-499 E452W): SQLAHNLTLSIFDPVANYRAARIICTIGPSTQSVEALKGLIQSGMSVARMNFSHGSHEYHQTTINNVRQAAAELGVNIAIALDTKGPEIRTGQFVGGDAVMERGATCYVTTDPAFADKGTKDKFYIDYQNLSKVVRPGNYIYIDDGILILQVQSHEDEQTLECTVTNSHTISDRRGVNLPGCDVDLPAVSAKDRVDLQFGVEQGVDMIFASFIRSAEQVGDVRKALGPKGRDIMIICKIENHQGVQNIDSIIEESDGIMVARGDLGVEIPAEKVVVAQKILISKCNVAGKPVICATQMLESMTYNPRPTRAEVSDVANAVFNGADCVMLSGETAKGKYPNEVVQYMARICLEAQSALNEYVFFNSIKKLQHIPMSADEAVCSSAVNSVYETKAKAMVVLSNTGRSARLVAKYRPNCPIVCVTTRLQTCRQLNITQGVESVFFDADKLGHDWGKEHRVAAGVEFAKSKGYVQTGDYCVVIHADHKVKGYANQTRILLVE
Chain of Pyruvate kinase PKM (Homo sapiens) (P14618 whole entry, looked up): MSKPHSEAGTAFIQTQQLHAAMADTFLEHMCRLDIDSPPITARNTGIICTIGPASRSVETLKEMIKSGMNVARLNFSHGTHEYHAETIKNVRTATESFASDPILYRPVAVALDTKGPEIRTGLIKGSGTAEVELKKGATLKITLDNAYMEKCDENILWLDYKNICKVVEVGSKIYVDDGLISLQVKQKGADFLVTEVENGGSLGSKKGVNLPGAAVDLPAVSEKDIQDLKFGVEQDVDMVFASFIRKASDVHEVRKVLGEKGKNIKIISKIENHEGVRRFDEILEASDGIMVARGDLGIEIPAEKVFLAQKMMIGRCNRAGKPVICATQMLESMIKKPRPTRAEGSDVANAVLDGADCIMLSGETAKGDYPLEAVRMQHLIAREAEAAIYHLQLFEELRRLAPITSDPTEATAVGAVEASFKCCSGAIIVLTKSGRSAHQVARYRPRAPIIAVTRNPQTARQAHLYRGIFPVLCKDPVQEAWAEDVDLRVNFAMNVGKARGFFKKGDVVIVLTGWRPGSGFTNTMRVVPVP
Chain of Alpha-galactosidase A (Homo sapiens) (P06280 whole entry, looked up): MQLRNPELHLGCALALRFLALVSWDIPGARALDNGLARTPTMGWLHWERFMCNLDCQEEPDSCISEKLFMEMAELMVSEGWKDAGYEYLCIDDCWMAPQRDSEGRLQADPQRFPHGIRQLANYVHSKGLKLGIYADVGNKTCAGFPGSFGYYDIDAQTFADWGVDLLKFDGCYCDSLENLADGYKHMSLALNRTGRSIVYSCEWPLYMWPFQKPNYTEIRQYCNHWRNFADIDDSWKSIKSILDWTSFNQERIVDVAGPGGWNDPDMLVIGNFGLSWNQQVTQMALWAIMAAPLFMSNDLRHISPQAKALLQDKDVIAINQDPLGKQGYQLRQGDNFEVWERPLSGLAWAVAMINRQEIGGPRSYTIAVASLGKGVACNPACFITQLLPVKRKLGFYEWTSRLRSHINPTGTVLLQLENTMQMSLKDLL
Chain of ATP-dependent DNA helicase Q1 (Homo sapiens) (P46063 whole entry, looked up): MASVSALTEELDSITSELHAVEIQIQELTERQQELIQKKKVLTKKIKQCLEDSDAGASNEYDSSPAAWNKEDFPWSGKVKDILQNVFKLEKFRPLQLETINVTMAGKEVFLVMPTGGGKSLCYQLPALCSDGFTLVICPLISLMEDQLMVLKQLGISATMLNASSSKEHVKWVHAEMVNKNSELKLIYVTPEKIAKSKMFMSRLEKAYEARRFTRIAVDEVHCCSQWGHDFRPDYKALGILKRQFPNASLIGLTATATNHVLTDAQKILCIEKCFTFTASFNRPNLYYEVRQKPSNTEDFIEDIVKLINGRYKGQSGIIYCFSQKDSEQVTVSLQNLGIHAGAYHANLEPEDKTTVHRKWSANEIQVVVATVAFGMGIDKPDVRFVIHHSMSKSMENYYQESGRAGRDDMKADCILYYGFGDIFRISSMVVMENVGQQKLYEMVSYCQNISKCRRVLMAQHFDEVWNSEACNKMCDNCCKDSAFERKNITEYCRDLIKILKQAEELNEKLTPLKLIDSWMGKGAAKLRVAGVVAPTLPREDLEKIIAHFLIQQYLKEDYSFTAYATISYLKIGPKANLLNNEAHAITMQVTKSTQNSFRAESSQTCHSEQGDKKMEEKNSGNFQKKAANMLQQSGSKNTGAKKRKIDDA
Chain of DNA repair nuclease/redox regulator APEX1 (Homo sapiens) (P27695 whole entry, looked up): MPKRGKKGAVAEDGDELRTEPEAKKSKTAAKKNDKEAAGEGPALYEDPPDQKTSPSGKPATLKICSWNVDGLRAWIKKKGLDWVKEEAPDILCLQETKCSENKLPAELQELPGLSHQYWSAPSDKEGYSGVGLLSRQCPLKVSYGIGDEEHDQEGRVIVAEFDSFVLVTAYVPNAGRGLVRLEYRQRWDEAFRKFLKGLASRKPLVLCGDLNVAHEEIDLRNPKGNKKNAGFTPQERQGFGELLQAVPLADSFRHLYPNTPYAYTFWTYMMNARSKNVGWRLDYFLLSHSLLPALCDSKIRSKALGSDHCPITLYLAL
Chain of Ferritin light chain (Equus caballus) (P02791 2-175 limits assumed): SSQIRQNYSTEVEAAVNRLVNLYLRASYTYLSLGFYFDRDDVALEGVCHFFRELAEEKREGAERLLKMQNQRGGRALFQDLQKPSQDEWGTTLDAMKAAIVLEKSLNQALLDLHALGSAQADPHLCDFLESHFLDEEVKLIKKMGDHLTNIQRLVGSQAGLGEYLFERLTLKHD
Chain of Galactokinase (Homo sapiens) (P51570 whole entry, looked up): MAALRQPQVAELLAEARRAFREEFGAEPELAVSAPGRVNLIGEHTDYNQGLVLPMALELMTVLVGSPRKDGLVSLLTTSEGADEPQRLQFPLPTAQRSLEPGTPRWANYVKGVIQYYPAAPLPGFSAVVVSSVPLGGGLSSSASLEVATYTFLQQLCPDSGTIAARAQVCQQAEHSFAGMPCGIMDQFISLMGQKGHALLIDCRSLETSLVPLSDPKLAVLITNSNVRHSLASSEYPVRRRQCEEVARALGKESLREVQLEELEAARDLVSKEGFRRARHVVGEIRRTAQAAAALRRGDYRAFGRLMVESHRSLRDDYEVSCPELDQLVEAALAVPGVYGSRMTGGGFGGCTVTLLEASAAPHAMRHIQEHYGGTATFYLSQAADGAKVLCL
Chain of Thyrotropin receptor (Homo sapiens) (P16473 whole entry, looked up): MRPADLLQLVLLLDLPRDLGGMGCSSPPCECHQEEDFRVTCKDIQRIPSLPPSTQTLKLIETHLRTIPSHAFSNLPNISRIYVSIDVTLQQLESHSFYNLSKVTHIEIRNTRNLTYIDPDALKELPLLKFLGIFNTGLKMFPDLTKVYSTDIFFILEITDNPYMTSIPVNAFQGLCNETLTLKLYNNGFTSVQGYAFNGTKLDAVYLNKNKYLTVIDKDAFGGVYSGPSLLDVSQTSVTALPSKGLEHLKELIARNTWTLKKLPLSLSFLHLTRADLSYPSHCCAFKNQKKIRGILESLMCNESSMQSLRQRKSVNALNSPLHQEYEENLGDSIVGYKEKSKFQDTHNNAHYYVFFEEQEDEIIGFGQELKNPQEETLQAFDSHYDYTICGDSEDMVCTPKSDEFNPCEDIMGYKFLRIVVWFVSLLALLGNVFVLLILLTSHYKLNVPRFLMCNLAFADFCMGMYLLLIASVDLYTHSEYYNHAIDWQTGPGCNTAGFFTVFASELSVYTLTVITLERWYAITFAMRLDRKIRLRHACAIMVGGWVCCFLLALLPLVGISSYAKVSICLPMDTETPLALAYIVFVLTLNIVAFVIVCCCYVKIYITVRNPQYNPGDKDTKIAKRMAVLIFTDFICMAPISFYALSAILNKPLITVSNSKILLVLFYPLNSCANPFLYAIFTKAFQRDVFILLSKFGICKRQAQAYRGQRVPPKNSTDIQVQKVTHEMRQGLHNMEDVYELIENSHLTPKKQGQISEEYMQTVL

CCCNC[C@H](O)COc1ccccc1C(=O)CCc1ccccc1
-13.7% and -51.9%: max response ([11]; measured here: lipid channel max response)
active: Potency [14] 0.316 µM | Potency [15] 0.891 µM | Potency [16] 2 µM | Potency [17] 1.12 µM | Potency [18] 0.282 µM | Potency [19] 1.12 µM | Potency [24] 2.62 µM | Potency [25] 2.08 µM
-11.4% and -51.8%: max response ([11]; measured here: cell count channel max response)
inactive: activity change, negative = inhibition ([1]; at 17.2 µM (top of the series)) 6.84% | activity change, negative = inhibition ([1]; at 38 µM (top of the series)) 18.1% and 7.01% | activity, negative = inhibition ([2]; at 17.2 µM (top of the series)) -4.64% | activity, negative = inhibition ([2]; at 38 µM (top of the series)) -19.1% and -13.3% | outcome [3] | Potency [4] | outcome [5] | Potency [6] | Potency [7] | outcome [8] | outcome [9] | outcome [10] | activity change, negative = inhibition ([11]; at 25.7 µM (top of the series)) -1.16% | activity change, negative = inhibition ([11]; at 57.5 µM (top of the series)) -2.08% | Potency [12] | Potency [13] | outcome [20] | Potency [21] | Potency [22] | outcome [23] | outcome [26] | activation [27] 3.19% | outcome [28]
